SMILES strings stand for the structures. Records with an inconclusive call do not appear. Entries that show only a call come without a potency. The source made the active and inactive calls. The call rests on the fitted dose curve; in most records, active means well fitted inhibition curve with a large enough effect; inconclusive means small, poorly fitted or top-dose-only effect; inactive means flat fitted curve, though single readings scatter.

In the assay the test system is CRL-7250. The assay can be described thus: qHTS assay to identify novel small-molecules to repurpose for Merkel cell carcinoma treatment (AID 1296009). Further: nearly all actives have a fitted effect of over 60% in size. The note with it: MCC and control cell lines, CellTiter-Glo viability, 72 h; series mostly up to 92 µM. A digest of the protocol: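 CellTiter-Glo luminescence after 72 hr compound exposure at 37 degree celsius gave cell viability. Libraries NPC and MIPE were run as 8- and 11-point dose responses; RLUs normalized to DMSO (negative) and no-cell (cytotoxicity) controls.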
On the technique in general: Quantitative high-throughput screening tests each substance at several concentrations.
Regarding `c1nc(NC2CCCCCC2)c2cc(CNC[C@H]3CCCO3)sc2n1`, the Potency result was “inactive”.
Consider `O=C(/C=C/c1ccccc1)OCC1=CC[C@@H]2C(C(=O)O)=CO[C@@H](O[C@@H]3O[C@H](CO)[C@@H](O)[C@H](O)[C@H]3O)[C@H]12`, for which the Potency entry is “inactive”.
On the same count and under the same terms, for `CCOc1ccc(C(Nc2ccccn2)c2ccc3ccc(C)nc3c2O)cc1C` (stereo not drawn) the value was “inactive”.
As to `CC1(C)CC[C@]2(C(=O)O[C@@H]3O[C@H](CO[C@@H]4O[C@H](CO)[C@@H](O)[C@H](O)[C@H]4O)[C@@H](O)[C@H](O[C@@H]4O[C@H](CO)[C@@H](O)[C@H](O)[C@H]4O)[C@H]3O)CC[C@]3(C)C(=CCC4[C@@]5(C)CC[C@H](O[C@@H]6OC[C@@H](O)[C@H](O)[C@H]6O)[C@@](C)(C(=O)O)C5CC[C@]43C)[C@@H]2C1` (stereo partly drawn), the outcome was “inactive [at 9.27 µM]”.
As to `COC(=O)c1ccccc1O[C@@H]1O[C@H](CO)[C@@H](O)[C@H](O)[C@H]1O[C@@H]1O[C@@H](C)[C@H](O)[C@@H](O)[C@H]1O`, the Potency entry is “inactive”.
Turning to `C[C@H](N)C(=O)N[C@@H](Cc1ccc(O)cc1)C(=O)N1CCC[C@H]1C(=O)NCC(=O)N[C@@H](CCCCN)C(=O)N[C@@H](Cc1ccccc1)C(N)=O`, the outcome is “inactive [at 9.27 µM]”.
On to `COc1cc(NC(=O)c2cccc(-n3cc(NC(=O)Nc4cccc(C)c4)cn3)c2)cc(OC)c1OC`, for which the Potency entry is “inactive”.
On to `CC(=O)O[C@@H](C[C@@H]1C=C(C)C(=O)O1)[C@H](C)[C@H]1CCC2[C@@]3(C)CC[C@H](O[C@@H]4O[C@H](CO)[C@@H](O)[C@H](O)[C@H]4O[C@@H]4O[C@@H](C)[C@H](O)[C@@H](O)[C@H]4O)C(C)(C)C3CC[C@@]2(C)[C@@]12COC(=O)C2` (stereo partly drawn), for which the outcome is “inactive [at 9.27 µM]”.
